FBPA Giardia inh = qHTS Assay for Inhibitors of Fructose-1,6-bisphosphate Aldolase from Giardia Lamblia; A8B2U2; purified Giardia FBPA; Potency, µM (highest dose often 59.6 µM), without a hit: top-dose activity, negative = inhibition, most hits filed as inhibitors; 0.71% of 290,000 active; AID 2451, 2010; further: potency means the concentration at half of the fitted maximal effect; nearly all actives have a fitted effect of over 55% in size
Target sequence (A8B2U2 whole entry, looked up): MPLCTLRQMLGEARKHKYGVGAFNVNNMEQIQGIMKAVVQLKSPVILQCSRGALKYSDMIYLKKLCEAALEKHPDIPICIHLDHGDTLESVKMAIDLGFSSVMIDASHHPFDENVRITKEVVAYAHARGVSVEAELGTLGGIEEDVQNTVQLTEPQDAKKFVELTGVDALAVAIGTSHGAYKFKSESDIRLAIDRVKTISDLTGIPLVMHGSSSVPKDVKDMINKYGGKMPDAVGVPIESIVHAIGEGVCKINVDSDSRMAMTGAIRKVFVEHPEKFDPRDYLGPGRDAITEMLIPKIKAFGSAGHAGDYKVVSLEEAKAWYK
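Giardia FBPA (40 nM reagent) was preincubated 10 min at RT with compound (up to 57.5 uM final), then substrate plus GAPDH/TPI/NAD/arsenate coupling system with diaphorase/resazurin was added; resorufin fluorescence (525/598 nm) was read after 20 min.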
LASV entry inh = qHTS for Inhibitors of binding or entry into cells for Lassa Virus; 1.2% of 300,000 active; Potency, µM (series often up to 37.9 µM), for inactives: at the highest dose activity change, negative = inhibition, hits mostly inhibitors; Lassa virus pseudotype entry inhibition, cell reporter; AID 540256, 2011; calls by dose curve; tested in HEK293 cells; further: potency means the concentration at half of the fitted maximal effect; nearly all actives have a fitted effect of over 50% in size
HCMV antiviral = qHTS Assay for inhibitors of the human cytomegalovirus (HCMV). 4.5% of 410,000 active. activity change, negative = inhibition, % at 57.5 µM. HFF cells, HCMV-luciferase reporter, 72 h; active compounds read low; in the data active means activity change below about -60%; inconclusive means no clear call, values can overlap the other calls; inactive means above about -39%
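Inhibition of viral replication was scored as loss of reporter luminescence in HFFs infected with HCMV-luciferase (MOI 1 PFU/cell) for 72 h; compounds tested at 2 doses, normalized to buffer and Salinomycin controls.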
Marburg entry inh = qHTS for inhibitors of binding or entry into cells for Marburg Virus. Marburg virus pseudotyped entry inhibition, cell reporter. AID 540276, 2011. 1.8% of 300,000 active. Potency, µM (titrated, usually from 37.8 µM), for inactives: top-dose activity change, negative = inhibition, most hits filed as inhibitors; calls by dose curve; tested in HEK293 cells; further: potency means the concentration at half of the fitted maximal effect
HCV inh = qHTS Assay for Inhibitors of Hepatitis C Virus (HCV). Huh7.5.1 HCVcc-Cre infection, luciferase reporter, 44 h. Potency, µM (top dose mostly 41.8 µM), without a hit: at the top dose activity change, negative = inhibition, hits mostly inhibitors. 3.4% of 340,000 active. AID 651820, 2012; further: potency means the concentration at half of the fitted maximal effect
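Reporter virus HCVcc-Cre (~0.5 moi) infects cells exposed to compound; seeding density 1,000 cells/well with 4 h settling beforehand. Luminescence, 15 sec read, taken 44 h post-infection following a 15 min RT substrate incubation.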
FMDV antiviral = High Throughput Screening for Foot and Mouth Disease Virus Antivirals | Potency, µM (top dose mostly 57.9 µM), inactives show at the top dose activity change, negative = inhibition, most hits filed as inhibitors | FMDV antiviral cell-based qHTS | 1.2% of 410,000 active; calls by dose curve; tested in HEK293T cells; further: read-out not given here; potency means the concentration at half of the fitted maximal effect; nearly all actives have a fitted effect of over 45% in size
* = called active by the depositor; ? = inconclusive; . = no result given; [ ] = another dose, or the depositor's remark. Sampled rows, rich in hits. Any-hit rate of the full collection: about 8.3%. Unless noted, the call rests on the fitted dose curve; in most records, active means well fitted curve in the direction sought with a large enough effect; inconclusive means small, poorly fitted or top-dose-only effect, or another doubt; inactive means no such curve, though single readings can be large; an effect the other way counts as inactive or inconclusive. On the % scale 0 is the no-effect control and ±100 the full control effect.

SMILES	FBPA Giardia inh	LASV entry inh	HCMV antiviral	Marburg entry inh	HCV inh	FMDV antiviral
COC(=O)CC1=C(C(=O)OC)[C@H](c2cccc(OCC(N)=O)c2)C(C#N)=C(N)O1	.	.	.	-30%	.	.
O=C(CCCn1c(=S)[nH]c2ccsc2c1=O)Nc1ccc(F)cc1	.	.	24	.	.	?
Cn1c(Oc2ccc(Cl)cc2)nc2c1c(=O)n(Cc1ccc(F)cc1)c(=O)n2C	.	1%[46.1 µM]	-9	1%[46.1 µM]	.	16µM*
Cc1nc2cnc(Oc3ccccc3)nc2n(CCC#N)c1=O	-5%	.	.	.	.	-7%
CN1C(=O)c2ccccc2Sc2ccc(NC(=O)N3CCN(c4cccc(Cl)c4)CC3)cc21	.	?	?	11µM*	.	-13%
CC[n+]1ccc(/C=C/c2c[nH]c3ccccc23)cc1	?	.	-94*	.	2.8µM*	?
Oc1ccc(Nc2nc(-c3ccc(Cl)cc3)nc3ccccc23)cc1	.	?	-61*	?	.	7%
COc1ccc(CCNC(=O)CSc2n[nH]c(-c3ccccc3Cl)n2)cc1OC	.	-3%[46.1 µM]	4	.	.	-13%
COc1ccc(NS(=O)(=O)c2cc(NC(=O)c3ccco3)ccc2N2CCCC2)cc1	-1%	?	-12	?	10µM*	50%
COC(=O)c1ccccc1NC(=O)c1nc(S(=O)(=O)Cc2ccccc2)ncc1Cl	.	.	-110*	.	0%	32µM*
COc1ccc(-c2ccc(NS(=O)(=O)c3cc(C)c(C)cc3C)cc2)nn1	.	19%[46.1 µM]	-77*	.	.	55%
CCc1ccc(-n2nnc(-c3nc(-c4cccs4)no3)c2N)cc1	.	?	72	.	.	17%
CCC(=O)c1cn(CC(=O)Nc2ccccc2F)c2ccccc12	3%	-1%	-15	-1%	-27%	-16%
COCCNC(=S)N1CCc2cc(OC)c(OC)cc2C1COc1cc(C)cc(C)c1 (centres undefined)	1%	-1%	21	7.9µM*	?	-14%
OC1COC(OCc2ccccc2)C(O)C1O (centres undefined)	5%	-1%[46.1 µM]	3	13%[46.1 µM]	?	-8%
CCOCCCN(C)C1CCN(C(=O)c2oc3ccccc3c2NC(=O)Cc2ccc([N+](=O)[O-])cc2)CC1	.	-4%[46.1 µM]	-19	?	-28%	25%
CC(=O)/C(=C/c1ccccc1)C(=O)Nc1ccccc1C	-1%	.	-96*	.	?	14µM*
COCCn1c(SCc2cccc([N+](=O)[O-])c2)nc2ccccc2c1=O	2%	?	?	?	11µM*	?
COC(=O)c1cncc(C=Cc2c(C)cc(O)cc2C)c1	.	3.1µM*	.	.	.	.
CS(=O)(=O)N1CCC[C@@]2(CCN(C(=O)Nc3cccc(C#N)c3)C2)C1	0%	.	.	.	.	-10%
Cc1cc(Br)ccc1OCCCCN1CCC(C)CC1	-17%	?	-60*	?	13µM*	-15%
CN(C)c1ccc(C=c2c3ccccc3n3c2cc(-c2ccccc2)[n+]3C)cc1	.	2.8µM*	-99*	2.8µM*	?	16µM*
FC(F)(F)c1ccccc1Cc1c(-c2ccco2)nc2ccc(Cl)cn12	.	.	-110*	.	.	?
COc1ccc(CNC(=O)c2c(C)oc3c2C(=O)c2ccccc2C3=O)cc1	?	-14%	?	6%	4%[8.37 µM]	?
COc1ccc(COC(=O)NN=C2C[C@@H](O)[C@@H](O)[C@@H]3[C@H]4C(=O)N(c5cccc(Oc6ccccc6)c5)C(=O)[C@@H]4CC[C@H]23)cc1	.	?	.	9%[14.2 µM]	.	.
COCCCNC(=O)c1ccc2c3c(onc13)-c1ccccc1C2=O	0.89µM*	?	.	?	?	-104%
CC(=O)Nc1ccc(S(=O)(=O)N2CCN=C2SCc2ccc([N+](=O)[O-])cc2)cc1	0%	?	?	13µM*	10µM*	22µM*
Cc1nc2ccccc2c2oc(C(=O)NCc3ccc4c(c3)OCO4)cc12	-4%	.	?	.	8.9µM*	?
O=C(NCCc1ccccc1)C1CCN(c2nc3ccccc3o2)CC1	6%	18%	-1	1%	-17%	-24%
C=C[C@]1(C)C=C2CCC3[C@](C)(CCC[C@@]3(C)C(=O)O)C2CC1 (some centres undefined)	.	.	.	.	2.2µM*	-18%
